Sampled rows, rich in hits. Any-hit rate of the full collection: about 12%.
AMA1 RON2 block = qHTS for Inhibitors of AMA1-RON; Towards Development of Antimalarial Drug Lead: Primary Screen. Plasmodium falciparum AMA1 (3D7) - RON2 peptide interaction. AlphaScreen AMA1-biotinylated RON2 peptide binding. Potency, µM (top dose mostly 58.2 µM), for inactives: top-dose activity change, negative = inhibition, actives largely listed as inhibitors. 360,000 compounds, 0.2% hits. AID 720542, 2013;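 further: 0% = vehicle wells and -100% = peptide control; nearly all actives have a fitted effect of over 45% in size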
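AMA1 (3D7) with his tag at 25 nM final met compounds first, then biotinylated RON2 peptide at 25 nM; detection used donor plus acceptor beads, 10 µg/mL apiece, read by AlphaScreen after 30 min at room temperature.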
Pf growth 48h = Primary qHTS for delayed death inhibitors of the malarial parasite plastid, 48 hour incubation. P. falciparum luciferase growth in erythrocytes, 48 h. Potency, µM (doses to about 28.7 µM), for the others: top-dose activity change, negative = inhibition, most hits filed as inhibitors. 310,000 compounds, 5.9% hits. AID 504832, 2011; further: on the % scale 0 is the no-effect control and ±100 the full control effect
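Luminescence readout; reporter = integrated firefly luciferase in P. falciparum. RBC culture at 2% hematocrit, 0.1% parasitemia final, 37 C/5% CO2; decreased signal taken as growth inhibition.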
HCV inh = qHTS Assay for Inhibitors of Hepatitis C Virus (HCV); Huh7.5.1 HCVcc-Cre infection, luciferase reporter, 44 h; Potency, µM (top dose mostly 41.8 µM), for the others: top-dose activity change, negative = inhibition, hits mostly inhibitors; 340,000 compounds, 3.4% hits; further: on the % scale 0 is the no-effect control and ±100 the full control effect
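Infectious HCVcc-Cre (~0.5 moi) was added to cells just after compound, with cells seeded 4 h earlier at 1,000 per well. Luciferase activity after 44 h culture reported infection; substrate was incubated 15 min at room temperature before reading.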
NS1 function inh = qHTS Assay for Inhibitors of Influenza NS1 Protein Function | Potency, µM (series often up to 46.1 µM), for inactives: at the highest dose activity, positive = more growth | 270,000 compounds, 0.4% hits; calls by dose curve; further: actives are rising curves; nearly all actives have a fitted effect of over 50% in size
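In this qHTS, NS1 from influenza A is expressed in budding yeast, where it slows growth. Cells are switched from glucose to 2% galactose medium (pH 6.0, -URA), treated with compound, and growth recovery is read at OD600.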
Pf growth 96h = Primary qHTS for delayed death inhibitors of the malarial parasite plastid, 96 hour incubation. Potency, µM (highest dose often 28.7 µM), inactives show top-dose activity change, negative = inhibition, usual class: inhibitors. P. falciparum luciferase reporter growth, 96 h. 320,000 compounds, 6.9% hits; further: on the % scale 0 is the no-effect control and ±100 the full control effect
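Compounds incubated with erythrocytes infected by luciferase-expressing P. falciparum (2% hematocrit, 0.05% parasitemia final) for 96 hours, 37 C in 5% CO2. Growth inhibition scored as decreased luciferase luminescence.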
SARS PLP yeast = qHTS of Yeast-based Assay for SARS-CoV PLP; S. cerevisiae expressing SARS-CoV PLpro, growth rescue; Potency, µM (series often up to 32.9 µM), for inactives: at the highest dose activity, positive = growth rescue, hits mostly activators; 330,000 compounds, 0.19% hits; calls by dose curve; further: 0% is about no effect; nearly all actives have a fitted effect of over 55% in size
An asterisk follows results filed as active. Unless noted, the call rests on the fitted dose curve; in most records, active means well fitted curve in the direction sought with a large enough effect; inconclusive means small, poorly fitted or top-dose-only effect, or another doubt; inactive means no such curve, though single readings can be large; an effect the other way counts as inactive or inconclusive. Potency means the concentration at half of the fitted maximal effect.

How did Nc1c(N(C(=O)Nc2ccc(Cl)c(Cl)c2)C2CCCC2)c(=O)[nH]c(=O)n1Cc1ccccc1 do in these assays?
AMA1 RON2 block: 15.5%; Pf growth 48h: -23.4%; HCV inh: 11.2µM*; NS1 function inh: 8.0%; SARS PLP yeast: 2.6%

Results for CO/N=C/c1ccc(N2CCN(C(=O)c3ccc(F)cc3)CC2)c([N+](=O)[O-])c1 ?
AMA1 RON2 block: -11.0%; Pf growth 48h: inconclusive; HCV inh: 14.1µM*; NS1 function inh: -10.7%; Pf growth 96h: inconclusive; SARS PLP yeast: -19.5%

How did CCOC(=O)c1c(C)n(CC)c2c1cc(O)c1ccccc12 do in these assays?
AMA1 RON2 block: -6.1%; Pf growth 48h: -33.9%; HCV inh: -0.9%; NS1 function inh: 6.1%; Pf growth 96h: 6.3%; SARS PLP yeast: 1.1%

How did CC(=O)COc1ccc2oc(=O)cc(-c3cc4ccccc4o3)c2c1 do in these assays?
AMA1 RON2 block: -3.5%; Pf growth 48h: -3.9%; HCV inh: 14.1µM*; NS1 function inh: -1.3%; Pf growth 96h: inconclusive; SARS PLP yeast: -7.8%

Results for Cc1cc(C(=O)NNC(=S)NC(=O)/C=C/c2ccccc2Cl)n[nH]1 ?
AMA1 RON2 block: -43.1%; HCV inh: inconclusive; NS1 function inh: 16.6%; Pf growth 96h: 5.8%; SARS PLP yeast: 10µM*

Results for C/C(Cl)=C/Cc1c(C)[nH]c2ccc(C)cc2c1=O ?
AMA1 RON2 block: inconclusive; Pf growth 48h: 0.37µM*; HCV inh: -16.7%; NS1 function inh: -41.7%; Pf growth 96h: 11.6%; SARS PLP yeast: -21.3%

What do the screens show for `CCNc1nc(NCC)n2c(SC(C(=O)Nc3cc(Cl)cc(Cl)c3)c3ccccc3)nnc2n1` (configuration not stated)?
AMA1 RON2 block: 8.7%; Pf growth 48h: 11.7%; HCV inh: inconclusive; NS1 function inh: 14.3%; Pf growth 96h: 10.4µM*; SARS PLP yeast: 3.2%

What do the screens show for `CCSc1ncc(/C=N/Nc2ccccc2)n1C`?
AMA1 RON2 block: -15.4%; Pf growth 48h: 5.22µM*; HCV inh: inconclusive; NS1 function inh: -9.5%; Pf growth 96h: 2.62µM*; SARS PLP yeast: -12.5%

Results for Cc1cc(=O)oc2cc(NC(=S)NNC(=O)c3c(Cl)cnn3C)ccc12 ?
AMA1 RON2 block: 28.3%; Pf growth 48h: 120.4%; NS1 function inh: -8.8%; Pf growth 96h: inconclusive; SARS PLP yeast: -8.5%

How did CCC(c1nnnn1Cc1ccco1)N1CCN(c2cc(Cl)ccc2C)CC1 (configuration not stated) do in these assays?
AMA1 RON2 block: -8.8%; Pf growth 48h: inconclusive; HCV inh: inconclusive; NS1 function inh: -36.5%; Pf growth 96h: 1.47µM*; SARS PLP yeast: -5.1%

Results for COC(=O)CN1C(=S)N(c2ccc(OC)cc2)C(=O)/C1=C/c1ccc(N2CCOCC2)cc1 ?
AMA1 RON2 block: -18.0%; Pf growth 48h: inconclusive; HCV inh: -5.5%; NS1 function inh: 0.5%; Pf growth 96h: -1.4%; SARS PLP yeast: -1.1%

How did O=C(COC(=O)CNC(=O)c1ccc(Cl)c([N+](=O)[O-])c1)NC(=O)CN1CCCC1=O do in these assays?
AMA1 RON2 block: -8.2%; Pf growth 48h: -26.7%; HCV inh: 14.5%; Pf growth 96h: 27.8%; SARS PLP yeast: 1.3%

How did COCCCNC(=O)C1CCN(c2nc(C)cc(C)n2)CC1 do in these assays?
AMA1 RON2 block: 0.0%; Pf growth 48h: 3.2%; HCV inh: 20.8%; NS1 function inh: 0.8%; Pf growth 96h: 5.22µM*; SARS PLP yeast: -5.5%

Results for O=C(c1ncc[nH]1)c1cccs1 ?
AMA1 RON2 block: -6.3%; Pf growth 48h: 78.0%; HCV inh: 5.4%; NS1 function inh: -4.5%; Pf growth 96h: 37.6%; SARS PLP yeast: -1.5%

Results for CCOC(=O)N1CCN(C(=O)c2ccc3c(c2)N=C(CC)c2cc(C)ccc2S3)CC1 ?
AMA1 RON2 block: -1.8%; Pf growth 48h: inconclusive; HCV inh: inconclusive; NS1 function inh: 8.2%; Pf growth 96h: inconclusive; SARS PLP yeast: -4.1%

Results for O=C(O)Cc1sc(Nc2cccc3ccccc23)nc1-c1ccc(Cl)cc1 ?
AMA1 RON2 block: 0.1%; Pf growth 48h: inconclusive; HCV inh: 18.8%; NS1 function inh: 4.7%; Pf growth 96h: 4.2%; SARS PLP yeast: -2.4%

Compound activity deposited in PubChem by National Center for Advancing Translational Sciences (NCATS).
